Results on 100 compounds are retold here after PubChem BioAssay AID488857 (Sanford-Burnham Center for Chemical Genomics, 2010).

The whole screen tested about 1,400 compounds, of which about 560 (40%) were called active.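 Rule for the calls: active = mean inhibition over duplicate tests at 10 µM above 50%; inactive = the rest.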 So high a share suggests a set chosen from earlier hits. This is one part of the list.

A short description of the test: ASC/caspase-1 reporter retest in S. cerevisiae at one dose, specificity check for NALP1 project (AID 488857). Conditions: S. cerevisiae ASC/Caspase-1, beta-galactosidase luminescence, 24 h; at 10 µM; active compounds read high.
`N#CC1(C#N)CC(C=O)=C(N)C1(C#N)CC(=O)C12CC3CC(CC(C3)C1)C2` (stereo not given): the inhibition was 35.1% (inactive). Turning to `CCCCNCCOCCOc1ccc(Cl)cc1Br`, the inhibition was 49% (inactive). Regarding `CCOC(=O)c1ccc(NC(=O)CSc2nnc(CNc3ccc(C)cc3)n2C)cc1`, the inhibition is 31.4% (inactive). In the case of `Cc1cc(C)c([C@@H]2C[C@H]3CN(C4CCCC4)C(=O)[C@]34CCCN24)c(-n2cccn2)c1`, the inhibition was 36.2% (inactive). As for `N#Cc1ccc(Oc2nc(Nc3ccc(F)cc3)nc(N3CCCC3)n2)cc1`, the inhibition was 37.5% (inactive). Take `O=C(NC(N1CCOCC1)C(Cl)(Cl)Cl)c1ccc(Br)cc1` (stereo not given): the inhibition was -14.2% (inactive). Regarding `COc1ccc(CNc2cccc(F)c2)cc1Br`, the inhibition was 72.2% (active). For `Cc1cccc(NCc2nc3ccccc3n2C)c1` the value was 74% (active).

Take `O=C(Nc1ccc(-c2cn3ccccc3n2)cc1)c1ccco1`: the inhibition was 84% (active).

`c1csc(C2Nc3ccccc3-c3nc4ccccc4n32)c1` (stereo not given): the inhibition is 64.8% (active). For `COc1ccc(C(=O)NC(=S)Nc2ccccc2N2CCCCC2)cc1[N+](=O)[O-]` the value was 68% (active); for `O=c1c2c(C(F)(F)F)cc(C(F)(F)F)nc2[nH]n1-c1ccccc1`, 33% (inactive). `O=c1cc(-c2ccccc2)[nH]c2nc3ccccc3n12`: the inhibition was 44.1% (inactive).

For the compound `O=[N+]([O-])c1cc(Cc2ccccc2)cc(C=Nc2ccc(N3CCOCC3)cc2)c1O`, the inhibition was 51.5% (active).

For `O=C1C(Cl)=C(N2CCN(c3ccccc3[N+](=O)[O-])CC2)C(=O)c2ccccc21`, the inhibition is 68.8% (active). In the case of `COc1ccc(N2C(=O)C3[C@@H](C2=O)C2(Cl)C(Cl)=C(Cl)C3(Cl)C2(OC)OC)cc1` (stereo not given in full) it was 50.2% (active); in that of `COc1ccc(/C=C(/C(=O)c2cccs2)N2C=CC=CC2=C(C#N)C#N)cc1`, 51.5% (active). In the case of `COC(=O)c1sccc1N/N=C(\C)c1ccc(F)c(Cl)c1` it was 36% (inactive). For `C(=C\c1nc(N2CCCCCC2)c2ccccc2n1)/c1ccccc1`, the inhibition was 85.2% (active). For `O=C1NC(c2ccccc2)Nc2c1sc(=S)n2-c1ccccc1` (stereo not given) the value was 32.5% (inactive); for `CN(C)CCNC(=O)COc1ccc(Cl)cc1Cl`, 28.3% (inactive). On to `Cc1c(-c2ccccc2)[n+](=O)c2c(n1[O-])CCC2`, for which the inhibition was -7.75% (inactive). As to `O=C1CSC(=S)N1c1cccc(O)c1`, the inhibition was 98.8% (active). Regarding `O=C(O)c1ccccc1SC1CC(=O)N(c2ccccc2)C1=O` (stereo not given), the inhibition was 34.5% (inactive). Consider `COC(=O)c1ccccc1SC1CC(=O)N(c2cccc(C)c2)C1=O` (stereo not given), for which the inhibition is 37.6% (inactive). Consider `COc1ccc(-c2cc(-c3cc(OC)ccc3O)[nH]n2)cc1`, for which the inhibition was 57.5% (active). `CCOC(=O)C1=C(O)c2ccccc2C(=O)/C1=C\c1ccc(C)cc1`: the inhibition was 24.1% (inactive). For `O=C(Nc1nc(-c2ccccn2)cs1)c1ccc(Cl)s1`, the inhibition is 46.2% (inactive). Turning to `CCNc1c(C(=O)O)ccc2c1C(=O)c1ccccc1C2=O`, the inhibition was 39.5% (inactive).

Take `Brc1cccc(OCCCCN2CCCCC2)c1`: the inhibition is 53.8% (active). For `CCC(=O)N1CCc2cc(S(=O)(=O)N3CCc4ccccc43)ccc21` the value was 37% (inactive).

Turning to `Cc1cccc(OC(=O)c2cn(C)nc2C(F)(F)F)c1C`, the inhibition is 50.9% (active).

On to `Cc1ccc(CSCCNC(=O)CSCc2ccc([N+](=O)[O-])cc2)cc1`, for which the inhibition was 68.6% (active). For `CSCc1ccc(C(=O)Nc2cc(C)cc(C)c2)cc1` the value was 82.3% (active); for `COc1cc(OC)c(-c2nnc(-c3ccc(OC)c(OC)c3OC)o2)cc1OC`, 31% (inactive). As for `COc1ccc(OCCCC(=O)NCC(C)C)cc1`, the inhibition was 39.5% (inactive).

As to `Cc1ccc(F)cc1NCC(=O)Nc1ccc(Br)cc1`, the inhibition was 41.2% (inactive). Consider `Cc1ccc(CN2CCN(/N=C/c3cccs3)CC2)cc1`, for which the inhibition was 28.2% (inactive). For `CC(=O)Nc1sc2c(c1-c1nc3ccccc3s1)CCN(C(C)C)C2` the value was 98% (active). Take `Cc1ccc(C(=O)Nc2ccc3nc(C)sc3c2)s1`: the inhibition is 87.8% (active). In the case of `CCCN(CCC)C(=O)Cn1c(=O)n(CCCCC(=O)NCc2ccco2)c(=O)c2ccccc21`, the inhibition was 49% (inactive). In the case of `CNC(=S)N/N=C/c1cc(Br)cc(Br)c1O` it was 85.5% (active); in that of `COc1ccc(C(=O)c2c(C(F)(F)F)oc3c2C(=O)c2ccccc2C3=O)cc1`, 20.5% (inactive); in that of `O=[N+]([O-])c1ccc(/C=N/NS(=O)(=O)c2ccc(Cl)cc2)o1`, 23.6% (inactive).

Regarding `Cc1oc(-c2ccccc2Cl)nc1CSc1nc2c(c(=O)[nH]1)CCC2`, the inhibition is 21.4% (inactive). Take `COc1ccc(-c2nc3c(c(=O)[nH]c(=O)n3Cc3ccccc3)n2C)cc1`: the inhibition was 41% (inactive). In the case of `Cc1ccc(OC(=S)Nc2ccc(O)cc2)cc1` it was 88.4% (active); in that of `CC1CCN(c2ccccc2NC(=O)c2ccc(N3CCOCC3)c([N+](=O)[O-])c2)CC1`, 27.4% (inactive). With `CCn1ncc(C(=O)Nc2cccc(Cl)c2)c1C`, the inhibition was 54.3% (active).

Turning to `O=C(Nc1ccc2nc3ccccc3nc2c1)c1ccccc1`, the inhibition is 90.7% (active). Take `CC1CCCC(NC(=O)C2CCN(S(=O)(=O)N3CCCCC3)CC2)C1C` (stereo not given): the inhibition is 36.5% (inactive). For `CCCc1cc(C(=O)Nc2c(C)n(C)n(-c3ccccc3)c2=O)no1`, the inhibition is 16.9% (inactive).

`Cc1cc(C(C)(C)C)cc(S(=O)(=O)Nc2ccc(O)c(C(=O)O)c2)c1C`: the inhibition is 27.8% (inactive). For `Cc1sc2ncnc(N/N=C/c3ccccc3O)c2c1C` the value was 58.4% (active). In the case of `CN(C)/C=N/n1cnc2ccccc2c1=O` it was 32% (inactive); in that of `S=C1SCN(Cc2cccnc2)CN1Cc1cccnc1`, 89.2% (active). As to `CC(OC(=O)Cc1c(F)cccc1Cl)C(=O)NCCC1=CCCCC1` (stereo not given), the inhibition was 46.8% (inactive).

Regarding `COC(=O)c1ccc(NC(=O)C(=O)N2CCCC2)cc1`, the inhibition was 52.5% (active). As for `C=CCNC(=S)N/N=C(\C)c1ccccn1`, the inhibition is 90.2% (active). In the case of `CC(C)(C)C1=CC(=O)C(=O)C(C(C)(C)C)=C1`, the inhibition was 12.5% (inactive).

`CN1/C(=C\C(=O)Nc2ccc(Cl)cc2)C(C)(C)c2ccccc21`: the inhibition was 41.8% (inactive). On to `CC(C)C(C(=O)O)N1C(=O)/C(=C/c2cccn2C)SC1=S` (stereo not given), for which the inhibition was 56.4% (active).

Turning to `O=C(CSCc1cccc(Cl)c1)Nc1ccccc1-c1ccccc1`, the inhibition is 62.6% (active). For `Cn1cc(C(=O)NCc2ccc(F)cc2)c(=O)c2cc(S(=O)(=O)N3CCCCC3)ccc21` the value was 34.4% (inactive). For `NC(=O)C1(N2CCCCC2)CCN(Cc2nc(-c3cccs3)no2)CC1`, the inhibition was 24.1% (inactive). `CCOC(=O)c1cccnc1SCC(=O)NCc1ccccc1`: the inhibition is 54.2% (active). For `COC(=O)/C=C\C(=O)Nc1cccc([N+](=O)[O-])c1` the value was 42.8% (inactive). For `Cc1sc(N)nc1-c1ccc(Oc2ccccc2)cc1` the value was 76.5% (active); for `COc1cc(C2SCC(=O)N2CCCN(C)C)cc(OC)c1OC` (stereo not given), 23.1% (inactive); for `Clc1ccc2c(N/N=C/c3ccccc3Br)ccnc2c1`, 31.4% (inactive). In the case of `O=C1N/C(=N\N=C\c2cccnc2)SC1Cc1ccc(SC(F)F)cc1` (stereo not given) it was 29.8% (inactive); in that of `O=C(Nc1cccc(-c2nc3ncccc3o2)c1)c1cc2ccccc2o1`, 61.8% (active); in that of `CC1=CC(=O)C=C(C)C1=NOS(=O)(=O)c1ccccc1`, 69.7% (active). Take `COc1ccc(N(CCC#N)S(=O)(=O)c2ccc(Cl)cc2)cc1`: the inhibition is 26.1% (inactive).

Consider `Clc1ccc(Nc2ccc(NCc3ccccc3)nn2)cc1`, for which the inhibition is 85.7% (active). In the case of `CSCCNC(C)=O`, the inhibition was 17% (inactive). On to `OC(COc1ccc2c(c1)CCC2)CN1CCN(c2ccccc2F)CC1` (stereo not given), for which the inhibition was 78% (active). Turning to `CCOc1cc(-c2c(C)c(C)nc(N)c2C#N)ccc1O`, the inhibition was 49.5% (inactive).

With `CC(C)(C#CCN1CCCCC1)OCCOC(c1ccccc1)c1ccccc1`, the inhibition is 30.2% (inactive). In the case of `CC(C)Oc1ccc(OCCNC2CCCC2)cc1` it was 45.6% (inactive). Take `CC(C)C(NS(=O)(=O)c1ccc2c(c1)oc(=O)n2C)C(=O)N1CCN(C2CCCCC2)CC1` (stereo not given): the inhibition was 34.7% (inactive). Take `Cc1cccc(/C(N)=N/OC(=O)c2ccc3c(c2)OCO3)c1`: the inhibition is 55.8% (active).

`COc1ccc(CCNC(=O)C2CCN(S(=O)(=O)c3ccc(Cl)cc3)CC2)cc1OC`: the inhibition is 23.4% (inactive). In the case of `Cc1cc2ccccn2c1C(C[N+](=O)[O-])c1ccc(N(C)C)cc1` (stereo not given), the inhibition was 21.9% (inactive). With `COc1cc2ccccc2c2c1CCCC2=O`, the inhibition is 30% (inactive). On to `COc1ccc2cc(C(C)c3nc4ccccc4c(=O)n3N)ccc2c1` (stereo not given), for which the inhibition was 59.4% (active).

Turning to `CC1CCN(c2nc(NCc3ccco3)nc(N)c2[N+](=O)[O-])CC1`, the inhibition is 73% (active).

For `COc1ccc(/C=N\NC(=O)c2cc(OCC(F)(F)F)ccc2OCC(F)(F)F)cc1`, the inhibition was 27.6% (inactive).

For `COc1ccccc1OCC(=O)N/N=C/C=C/c1ccc([N+](=O)[O-])o1`, the inhibition was 15.4% (inactive). As to `CCOc1ccc(OCCSc2nc3ccccc3o2)cc1`, the inhibition was 44.1% (inactive). In the case of `Cc1ccc(Nc2cc(C)nc(NCc3ccccc3)n2)cc1`, the inhibition was 61.2% (active). `O=C(O)C1CCN(C(=O)c2csc(-c3ccc4c(c3)CCO4)n2)CC1`: the inhibition is 38.6% (inactive). With `COc1ccc(C(CCNCc2ccccc2F)c2ccc(F)cc2)cc1` (stereo not given), the inhibition is 45.1% (inactive).

For the compound `CC1=NNC(=O)/C1=C\c1cn(-c2ccccc2)nc1-c1cccs1`, the inhibition is 89.6% (active).

For `COc1ccc(S(=O)(=O)N(CC(=O)N2CCOCC2)Cc2ccccc2)cc1C`, the inhibition is 40.5% (inactive). Consider `CN(Cc1ccccc1)C(=O)c1ccc([N+](=O)[O-])o1`, for which the inhibition is 41.7% (inactive). With `Nc1nc(-c2ccco2)nn1S(=O)(=O)c1ccccc1`, the inhibition is 21.7% (inactive). As to `Cc1ccc(C)c(NC(=O)c2ccc(OC(=O)c3ccco3)cc2)c1`, the inhibition is 35.5% (inactive). As for `CS(=O)(=O)c1nc(-c2ccco2)cc(C(F)(F)F)n1`, the inhibition was 90.7% (active). For `CCN(c1cccc(C)c1)S(=O)(=O)c1cccc(C(=O)O)c1`, the inhibition was 32.3% (inactive).
